A selection: hits, their analogues and other compounds. The true share with any hit is near 0.67%.
Rango complex inh: prevents formation of the Rango-importin beta complex | AID 540263 | Potency, µM (doses to about 92.2 µM), for inactives: top-dose inhibition of complex formation | Rango CFP/YFP FRET sensor + importin beta, 45 min | 340,000 compounds, 0.031% hits | Q14974;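 further: 0% = DMSO wells and 100% = buffer wells lacking importin beta; nearly all actives have a fitted effect of over 15% in size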
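FRET biosensor (snurportin 1 IBB flanked by EYFP and cerulean), 50 nM, with compound 5 min, then 0.125 microM importin beta in PBS, 1 mM DTT, 0.02% Tween-20, 0.1% BSA. CFP/YFP ratio read after 45 min at room temperature; pre-read flags interference.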
S-ASM inh: inhibitors of human secretory acid sphingomyelinase | placental ASM, HMU-PC fluorogenic substrate, 60 min | P17405 | Potency, µM (highest dose often 57.5 µM), inactives show at the top dose activity change, negative = inhibition, actives largely listed as inhibitors | 340,000 compounds, 0.006% hits; active means well fitted inhibition curve with a large enough effect; inconclusive means small, poorly fitted or top-dose-only effect; inactive means no such curve, though single readings can be large or run the other way
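Fluorescence read-out (Ex 386 nm, Em 447 nm) after stopping the reaction at pH 10. Enzyme: ASM from human placenta; substrate HMU-PC0, 9 uM final; 60 min, 37 °C. Compound preincubation 10 min, ambient temperature.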
Rango release inh: inhibitors of RanGTP-induced Rango-importin beta complex dissociation; Potency, µM (doses to about 46.1 µM), without a hit: top-dose activity change, negative = inhibition; 340,000 compounds, 0.071% hits; Biochemical FRET Rango-importin beta, RanGTP-induced dissociation; further: % of control where 0% means no effect; nearly all actives have a fitted effect of over 45% in size
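Compounds sat 5 min at room temperature with 0.1 uM Rango biosensor plus 0.25 uM importin beta, then FRET pre-read. RanGTP-RCC1 (0.6 uM Ran, 2mM GTP, 0.2 uM RCC1) added for 45 min, and the CFP/YFP post-read measured blocked complex dissociation.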
gsp ag: activates gsp, the McCune-Albright syndrome mutation. gsp mutant cells, cAMP HTRF, 30 min. Potency, µM (doses to about 76.9 µM), without a hit: top-dose activation (cAMP increase), hits mostly activators. 340,000 compounds, 0.13% hits; active means well fitted activation curve with a large enough effect; inconclusive means small, poorly fitted or top-dose-only effect, or another doubt; inactive means no such curve, though single readings can be large or run the other way; cell line not stated here;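 further: phosphodiesterase inhibitor Ro 20-1724 added with compounds to block cAMP breakdown; nearly all actives have a fitted effect of over 60% in size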
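Cells in DMEM/10% FBS with G418 were pretreated with compounds in DMSO plus […] (300 uM stock) for 30 min at 37C. cAMP was measured by HTRF (cAMP-d2 plus anti-cAMP antibody-K) after 30 min at room temperature.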
gsp antagonist: gsp mutant antagonism; Potency, µM (doses to about 76.9 µM), inactives show at the top dose activity change, negative = inhibition, most hits filed as inhibitors; 340,000 compounds, 0.4% hits; AID 624288; gsp-mutant cells, cAMP HTRF, 30 min; calls by dose curve; cell line not stated here;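 further: intracellular cAMP measured with PDE inhibitor Ro 20-1724 present during compound exposure; on the % scale 0 is the no-effect control and ±100 the full control effect; nearly all actives have a fitted effect of over 65% in size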
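HTRF cAMP read-out (cAMP-d2 plus anti-cAMP antibody-K in lysis buffer, 30 min RT). Before lysis, cells are exposed to compounds with […] for 30 min at 37C in DPBS containing Ca/Mg, BSA and Tween 20.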
Numbers without * were called inactive; i = inactive; u = inconclusive; x = no result shown; [ ] = remark or other dose. Unless noted, the call rests on the fitted dose curve. Potency means the concentration at half of the fitted maximal effect.

SMILES	Rango complex inh	S-ASM inh	Rango release inh	gsp ag	gsp antagonist
Cc1sc2ncnc(N3CCC(C(=O)NNC(=O)COc4ccc(Cl)cc4)CC3)c2c1C	-1%	9%	-11%	u	32µM*
CC(=O)N1CCN(C2=NC(=O)/C(=C/c3ccc(OS(=O)(=O)c4ccccc4)cc3)S2)CC1	1%	-19%	1%	u	-15%
COc1cc(/C=N/NC(=O)c2nnn(-c3nonc3N)c2-c2cccs2)ccc1O	-4%	-17%	17%	2%	22µM*
CCOC(=O)[C@@H]1[C@H]2COc3cc(OC)ccc3[C@@H]2N2C(=O)N(c3ccccc3)C(=O)[C@@]12C	1%	-2%	1%	-42%	2%
Nc1ccc(S(=O)C(F)(F)F)cc1 (stereo not drawn)	-3%	-1%	-5%	14%[15.4 µM]	7%
Cc1cccc(-c2nnc(SCC(=O)NCc3ccc4c(c3)OCO4)n2C)c1	0%	1%	0%	-44%	0%
CCOC(=O)C1CCN(C(=O)CN2C(=O)CSc3ccc(S(=O)(=O)N4CCOCC4)cc32)CC1	2%	2%	-2%	3.5µM*	5%
Cc1cc(C(=O)NNc2ccc(C(C)C)cc2)n(C(C)(C)C)n1	3%	0%	8%	-40%	-7%
CN(C)c1ccc(/C=C/c2ccc3c4ccccc4ccc3[n+]2-c2ccccc2)cc1	u	-28%	-5%	-5%[15.4 µM]	40µM*
O=C(C1=C(O)C(=O)N(Cc2ccco2)C1c1cccnc1)c1cc2ccccc2o1 (stereo not drawn)	-2%	-7%	u	13µM*	4%
COC(=O)c1ccc(CNC(=O)COC(=O)/C=C/c2ccc(O)c(OC)c2)cc1	u	6%	18µM*	3%[15.4 µM]	-17%
COc1ccc(Nc2nnc(-c3ccc(O)cc3)c3ccccc23)cc1	4%	-5%	10%	-1%	25µM*
COc1ccc(N=c2oc3c(OC)cccc3cc2C(=O)NCc2ccco2)cc1OC	1%	-7%	0%	-55%	-5%
O=C(O)C1C2C=CC(C2)C1C(=O)Nc1ccc2c(c1)OCCO2 (stereo not drawn)	u	5%	-5%	-20%	11%
O=C(O)c1ccc(-n2ncc(Cl)c(Cl)c2=O)cc1	x	x	x	10µM*	x
O=C(N/N=C/c1ccc(F)cc1)c1ccc(Br)cc1	4%	-1%	-3%	40µM*	4%
CCC[C@@H](NS(=O)(=O)c1ccc(C)cc1)C(=O)Oc1ccc2c3c(c(=O)oc2c1)CCC3	-6%	i	u	u	28µM*
CC1(C)CC[C@]2(C(=O)O[C@@H]3O[C@H](CO)[C@@H](O)[C@H](O)[C@H]3O)CC[C@]3(C)C(=CCC4[C@@]5(C)CC[C@H](O[C@@H]6O[C@H](C(=O)O)[C@@H](O[C@H]7OC[C@@H](O)[C@@H](O)[C@@H]7O)[C@H](O)[C@H]6O)C(C)(C)C5CC[C@]43C)[C@@H]2C1 (stereo partly drawn)	0%	-1%	13%	x	6%
CCOC(=O)C1=C(C)NC(C)=C(C(=O)OCC)C1C(=O)OCC(=O)NCc1ccccc1OC	0%	189%	-14%	6%[15.4 µM]	-1%
CCSc1nc2nccnc2c(=O)[nH]1	-1%	173%	-13%	7%[15.4 µM]	0%
O=C(Nc1ccc(Cl)cc1)c1cc2c(cc1O)[nH]c1ccccc12	-2%	424%	-10%	-6%[15.4 µM]	35µM*
CCOc1ccc(/C=N/NC(=O)c2ccccc2O)cc1CN1CC2CC(C1)c1cccc(=O)n1C2 (stereo not drawn)	-2%	1%	-7%	x	35µM*
COc1ccc(CCNC(=O)c2ccc(-c3ccc([N+](=O)[O-])cc3Cl)o2)cc1OC	0%	-11%	-3%	-36%	32µM*
CC1CCN(C(=O)C2CCCCN2S(=O)(=O)c2cccc([N+](=O)[O-])c2)CC1 (stereo not drawn)	-2%	-3%	1%	-50%	50µM*
CC1c2ccsc2CCN1C(=O)NC(=O)c1ccc(Cl)cc1 (stereo not drawn)	-1%	-4%	-4%	-11%[15.4 µM]	7%
CC(=O)c1ccc(N2CCN(C(=O)CCCc3nc4ccccc4s3)CC2)cc1	-2%	-2%	-14%	-5%	32µM*
CC(=O)Nc1ccc2[nH]c3ccccc3c2c1	2%	2%	2%	-43%	0%

Source: PubChem
